# Measured values published in ChEMBL document CHEMBL1157539, “Thousands of chemical starting points for antimalarial lead identification” (Nature, 2010).
# Several values for one entry are separate records, joined by “and”; a condition that tells them apart may be missing. Equal values may be shown once.
# Legend:
# Type in all cases: functional
# [1] = tested on: Plasmodium falciparum; assay: GSK_TCMDC: Inhibition of Plasmodium falciparum 3D7 in whole red blood cells, using parasite LDH activity as an index of growth. Test compounds present at 2uM
# [2] = tested on: Plasmodium falciparum; assay: GSK_TCMDC: Inhibition of Plasmodium falciparum Dd2 in whole red blood cells, using parasite LDH activity as an index of growth. Test compounds present at 2uM
# [3] = tested on: HepG2; assay: GSK_TCMDC: Percent inhibition of human HepG2 cell line. Test compounds present at 10uM.
SMILES,Inhibition [1] [%],Inhibition [2],Inhibition [3] [%]
Nc1cccc(CNCc2cccc(-c3csc(-c4nc5ccccc5[nH]4)c3)c2)c1.O=C(O)C(F)(F)F,100,63%,13
S=C(NN=Cc1ccccn1)NC1CC2C=CC1C2 (stereo not given),99,96%,51
O=C(NCCN1CCCC1)c1ccc(-c2cccc(-c3nc4cc(F)ccc4[nH]3)c2)cc1,100,2%,29
COc1cccc2sc(N3CCN(C(=O)c4ccc([N+](=O)[O-])o4)CC3)nc12,95,67%,0
c1csc(-c2nc(N3CCCCC3)ncc2-c2ccsc2)n1,89,72%,0
CCc1cc(NCc2ccncc2)nc(Nc2ccc(F)cc2)n1,92,17%,8
CCOC(=O)c1ccc(N(CCCN(CCCN(c2ccc(C(=O)OCC)cc2)S(=O)(=O)c2ccc(C)cc2)CCc2ccc(O)cc2)S(=O)(=O)c2ccc(C)cc2)cc1,96,74%,0
Cl.O=c1cc(NCCCNCc2ccc(Cl)c(Cl)c2)[nH]c2ccc(C(F)(F)F)cc12,100,68%,10
COc1ccc(Br)cc1C1Nc2ccc3ccccc3c2C2=C1C(=O)CC(c1ccccc1)C2 (stereo not given),100,96%,25
CCc1c(C)nc(-n2nc(C)cc2NC(=O)C(CC)c2ccccc2)[nH]c1=O (stereo not given),97,93%,41
CCOC(=O)c1ccc(NC(=O)Nc2cccc(-c3ccc(-c4nc5cc(C(F)(F)F)ccc5[nH]4)cc3)c2)cc1,100,99%,62
Nc1c2c(nc3ccccc13)C(=Cc1ccc(O)cc1)CCC2,99,6%,9
CC(C)CNC(=O)c1ccnc(-c2ccc(CNCCCc3ccccc3)cc2)c1.O=C(O)C(F)(F)F,99,22%,12
CC(C)[C@H](NCC(=O)c1ccccc1)C(=O)O.Cl,99,0%,6
Cc1[nH]c(C)c(-c2ccc(Oc3ccc(OC(F)(F)F)cc3)cc2)c(=O)c1Br,96,97% and 95%,0
O=C(NCCCN1CCN(c2cccc(Cl)c2)CC1)c1ccc(-c2nc3cc(Cl)c(Cl)cc3[nH]2)c(F)c1,100,72%,3
O=C(O)C(F)(F)F.c1cc(CN2CCCCC2)cc(-c2ccc(-c3nc4ccccc4[nH]3)s2)c1,100,100%,11
CC(C)c1ccc(NC(=O)c2ccc(C(=O)NC3CCN(CC4CCCCC4)C3)cc2)cc1.O=C(O)C(F)(F)F (stereo not given),93,26%,35
CCc1ccc(CNCC(CCNc2cc(=O)c3ccccc3[nH]2)NCc2cc(Br)cc(Br)c2)o1 (stereo not given),100,92%,0
COc1ccc(N2CCN(CCCCNC(=O)c3ccc(NC(=O)c4cc(C(F)(F)F)cc(C(F)(F)F)c4)cc3)CC2)cc1OC,100,100%,9
CCC(C)NS(=O)(=O)c1ccc2nc(Nc3ccc(C)cc3)n(C3CCCCC3C)c2c1 (stereo not given),95,99%,1
CN(C)CCNCc1ccc(-c2cccc(-c3nc4ccccc4[nH]3)c2)cc1.O=C(O)C(F)(F)F,100,63%,31
CN1CCN(CCCN(Cc2ccc(-c3ccc(CNC4CCCC4)cc3)cc2)C(=O)CCC2CCCC2)CC1.O=C(O)C(F)(F)F,98,96%,92
CN1CCN(Cc2cccc(-c3ccc4c(Nc5ccc(F)cc5Cl)ccnc4c3)c2)CC1,100,100%,20
CCCNCc1ccc(-c2ccc(CN(Cc3cnc(C)cn3)C(=O)c3nn(-c4ccccc4)nc3C)cc2)nc1.O=C(O)C(F)(F)F,99,49%,22
COc1ccc2nccc([C@@H](O)CN3CCC(NCc4cc5oc(=O)[nH]c5cc4F)CC3)c2c1.O=C(O)C(=O)O,99,4%,0
Cc1nc(O)c2c(ccc3ccc(CN(C)c4ccc(C(=O)N[C@@H](CCC(=O)O)C(=O)O)cc4)cc32)n1,95,27%,42
CCC(C)(C)c1ccc(Oc2ccc(NC(=O)Nc3ccc(Cl)c(Cl)c3)cc2)cc1,98,97%,13
Cn1cnc(CCNC(=O)c2ccc(-c3ccc(-c4nc5cc(F)ccc5[nH]4)cc3)cc2)c1,92,15%,17
O=C(NC1CCN(Cc2ccccc2)CC1)c1ccc(-c2nc3cc(Cl)c(F)cc3[nH]2)s1,100,99%,28
